Screen size: about 5,500 compounds; about 2,000 (36%) were called active. Inconclusive results (about 18%) are left out. No stated cut-off is given here; in the data, active means normalized growth mostly below about 0.91 (no sharp cut-off); inconclusive means no clear call, values can overlap the other calls; inactive means mostly above about 0.92. Some of the results follow.
Assay: chemical genetic growth profiling, strain panel (AID 1159580);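 further: tested at 20 µM; growth read once vehicle control cultures reached saturation at 30 °C; 1 = growth at the plate median or of vehicle wells; lower values mean less growth of the strain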
Conditions: S. cerevisiae deletion strains, growth OD

Measured: normalized growth

CCOC(=O)/C(C#N)=C/N=C(N/N=C\c1c(Cl)cccc1Cl)SC
inactive: locus YAL013W, strain DEP1, active compounds read low 0.98 | locus YBR229C, strain ROT2, active compounds read low 1.02 | locus YCL061C, strain MRC1, active compounds read low 1.06 | locus YDL101C, strain DUN1, active compounds read low 1.04 | locus YDR150W, strain NUM1, active compounds read low 1.03 | locus YGR078C, strain PAC10, active compounds read low 0.996 | locus YHR087W, strain rtc3, active compounds read low 1.01 | locus YJL187C, strain SWE1, active compounds read low 0.998 | locus YJR043C, strain POL32, active compounds read low 1.04 | locus YJR075W, strain HOC1, active compounds read low 1.02 | locus YLR058C, strain SHM2 (second series), active compounds read low 0.989 | locus YLR085C, strain ARP6, active compounds read low 0.845 | locus YML094W, strain GIM5, active compounds read low 0.901 | locus YMR219W, strain ESC1, active compounds read low 1.01 | locus YMR263W, strain SAP30, active compounds read low 1.01 | locus YMR307W, strain GAS1, active compounds read low 0.799 | locus YNL153C, strain GIM3, active compounds read low 1.03 | locus YNL322C, strain KRE1, active compounds read low 0.968 | locus YPL055C, strain LGE1, active compounds read low 0.956 | locus YPR135W, strain CTF4, active compounds read low 0.795
active: locus YEL061C, strain CIN8, active compounds read low 0.8 | locus YHR030C, strain SLT2, active compounds read low 0.687 | locus YKL190W, strain CNB1, active compounds read low 0.926 | locus YLR039C, strain RIC1, active compounds read low 0.771 | locus YLR262C, strain YPT6, active compounds read low 0.796 | locus YNL298W, strain CLA4 (second series), active compounds read low 0.795 | locus YNR030W, strain Alg12, active compounds read low 0.863 | locus YPL241C, strain CIN2, active compounds read low 0.764
